# From PubChem BioAssay
# Only some compounds are listed: those with a hit (about 4.2% of all), similar ones and a draw of the others.
# 12-LOX inh: Primary qHTS assay for inhibitors of human arachidonate 12S-lipoxygenase (ALOX12): Round 2; Polyunsaturated fatty acid lipoxygenase ALOX12 (Homo sapiens), P18054; purified 12hLO, xylenol orange hydroperoxide absorbance; Potency, µM (titrated, usually from 108 µM), for the others: top-dose activity change, negative = inhibition, usual class: inhibitors; hit rate 1.1% among 580,000
# Target sequence (P18054 whole entry, looked up): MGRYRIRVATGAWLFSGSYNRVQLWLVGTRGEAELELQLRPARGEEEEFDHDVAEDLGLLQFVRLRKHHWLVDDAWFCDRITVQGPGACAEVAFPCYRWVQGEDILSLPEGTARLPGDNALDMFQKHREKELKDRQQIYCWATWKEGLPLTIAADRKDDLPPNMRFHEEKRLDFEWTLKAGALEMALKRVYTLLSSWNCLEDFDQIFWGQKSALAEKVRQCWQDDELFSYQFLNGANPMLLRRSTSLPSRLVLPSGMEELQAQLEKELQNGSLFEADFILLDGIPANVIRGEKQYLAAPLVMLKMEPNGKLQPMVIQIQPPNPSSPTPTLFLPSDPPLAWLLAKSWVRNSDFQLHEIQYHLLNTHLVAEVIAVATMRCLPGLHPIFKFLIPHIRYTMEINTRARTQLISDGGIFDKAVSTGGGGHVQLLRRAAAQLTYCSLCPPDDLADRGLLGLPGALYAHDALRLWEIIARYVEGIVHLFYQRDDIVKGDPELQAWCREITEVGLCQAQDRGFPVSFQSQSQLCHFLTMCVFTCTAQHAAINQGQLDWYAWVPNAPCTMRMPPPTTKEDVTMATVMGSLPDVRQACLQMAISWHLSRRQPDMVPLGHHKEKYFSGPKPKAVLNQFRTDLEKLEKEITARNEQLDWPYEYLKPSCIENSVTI
#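 Purified human 12hLO at 150 nM in 25 mM Hepes, 0.01% Triton X-100, pH 7.0, preincubated 15 min at room temperature with compound. Reaction started with 40 uM arachidonic acid, 30 min at room temperature. Hydroperoxide measured by Fe-xylenol orange, 573/405 nm absorbance ratio.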
# PLK1 PBD block: qHTS for Inhibitors of PLK1-PDB (polo-like kinase 1 - polo-box domain): Primary Screen. Serine/threonine-protein kinase PLK1 (Homo sapiens), P53350. Plk1 PBD binding of FITC phosphopeptide, fluorescence polarization. Potency, µM, inactives show max response, negative = inhibition, hits mostly inhibitors. hit rate 2.8% among 360,000; note: series mostly up to about 57 µM; nearly all actives have a fitted effect of over 65% in size
# Sfp inh: qHTS Assay for Inhibitors of Bacillus subtilis Sfp phosphopantetheinyl transferase (PPTase); 4'-phosphopantetheinyl transferase ffp (Bacillus subtilis), Q9F4F7; Biochemical Sfp PPTase activity, qHTS; AID 1490, 2009; Potency, µM, inactives show largest response in the series, negative = inhibition, hits mostly inhibitors; hit rate 3.5% among 310,000;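 note: the enzyme is Sfp with the accession as filed and its product quenches rhodamine fluorescence; 0% = enzyme reaction without inhibitor and -100% = no enzyme wells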
#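 Sfp 15 nM + cpd, 15 min RT; start w/ rhodamine-CoA 5 uM, BHQ-2-YbbR 12.5 uM (final); 50 mM Hepes pH 7.6, 10 mM MgCl2, 0.01% NP-40, 0.01% BSA; read 525/598 nm at 0 and 30 min.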
# VDR inhibitor: Inhibitors of the vitamin D receptor (VDR): qHTS; VDR-SRC2-3 peptide fluorescence polarization, 2 h; Potency, µM, inactives show max response, negative = inhibition, usual class: inhibitors; hit rate 0.93% among 400,000; AID 504847, 2011
#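 Reagent solutions, kept cold and dark, are dispensed first; compounds are then pinned in at 23 nl, plates briefly spun, and incubated 2 h at ambient temperature. Inhibition of VDR–SRC2-3 peptide binding is read by fluorescence polarization.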
# TbPYK inh: qHTS of Trypanosoma Brucei Inhibitors: Confirmatory Assay for Cherry-picked Compounds; shares compounds with PLK1 PBD block; recombinant TbPYK, Kinase-Glo ATP luminescence; Potency, µM (highest dose often 76.9 µM), without a hit: at the highest dose activity change, negative = inhibition, usual class: inhibitors; hit rate 67% among 890; AID 720569, 2013; note: nearly all actives have a fitted effect of over 70% in size
# TbPYK orthogonal: qHTS of Trypanosoma Brucei Inhibitors: Orthogonal Assay for Cherry-picked Compounds | hit rate 62% among 890 | Potency, µM (titrated, usually from 76.9 µM), without a hit: at the top dose activity change, negative = inhibition, actives largely listed as inhibitors | recombinant TbPYK, ADP-Glo luminescence, 60 min | shares compounds with PLK1 PBD block; note: nearly all actives have a fitted effect of over 75% in size
# Active calls of the source: *; ? = inconclusive; . = not tested or not shown; [ ] = another dose, or the depositor's remark. Calls come from the whole dose curve; as a rule, active = well fitted curve in the direction sought with a large enough effect; inconclusive = small, poorly fitted or top-dose-only effect, or another doubt; inactive = no such curve, though single readings can be large; an effect the other way counts as inactive or inconclusive. Unless noted, % is set by controls: 0 for no effect and ±100 for the full control effect; potency is the fitted concentration of half-maximal effect.
SMILES,12-LOX inh,PLK1 PBD block,Sfp inh,VDR inhibitor,TbPYK inh,TbPYK orthogonal
C1=CC2c3ccccc3NC(c3ccncc3)C2C1 (stereo not given),?,?,32µM*,?,18µM*,16µM*
NC1=NC[C@H](Cc2ccc(O)cc2)N1CCc1cccc2ccccc12,-10%,0%,-9%,-9%,.,.
O=C1OC(c2ccc3ccccc3c2O)(c2ccc3ccccc3c2O)c2ccccc21,6.3µM*,4.7µM*,.,?,13µM*,13µM*
COc1ccc(Cn2c(=S)[nH]c3ccsc3c2=O)cc1,-8%,-10%,-13%,-10%,5µM*,5.6µM*
CCOC1=C2[C@@H](CN(S(=O)(=O)c3ccc(C)cc3)[C@H]2c2ccccc2Cl)[C@H]2C(=O)NC(=O)[C@H]2C1,-84%,-7%,.,.,.,.
CC(Sc1nc(N)cc(N)n1)C(=O)Nc1ccc(N2CCOCC2)cc1 (stereo not given),3%,-10%,.,10%,.,.
Cn1ncc(Br)c1C(=O)NC(=S)N1CCN(c2ccccn2)CC1,-16%,0%,-20%,10%,28µM*,32µM*
Cc1ccc(/C=C/C(=O)NC2CCCCCCC2)o1,-19%,24µM*,-117%,?,?,?
CSc1nc2c(c(=O)[nH]1)C(c1cccs1)C1=C(CCCC1=O)N2 (stereo not given),4%,-20%,6%,-1%,.,.
CC1(C)CC(=O)C(CSC(=O)c2ccccc2)C(=O)C1,?,9.5µM*,.,.,5.6µM*,14µM*
CCc1cccc(CC)c1NC(=S)/C(=C(\[O-])c1ccc(Cl)s1)[n+]1ccccc1,66%,-17%,-15%,-28%,.,.
CCOc1cc2[nH]c(=S)n(Cc3ccc(C(=O)NCCN(CC)CC)cc3)c(=O)c2cc1OCC,-43%,-13%,-7%,-11%,14µM*,14µM*
NS(=O)(=O)c1ccc(N=Cc2c(O)n(-c3nccs3)c(=O)c3ccccc23)cc1,3%,2%,26%,14%,.,.
O=C1N/C(=C/c2ccc(N3CCOCC3)o2)C(=O)N1c1ccccc1,-13%,49%,-91%,45µM*,?,16µM*
Oc1ccc(N2CCN(Cc3nc4ccccc4[nH]3)CC2)cc1,?,-7%,56µM*,3%,18µM*,28µM*
CCOc1cc(C(N)=O)cc(OCC)c1OCC,1%,-2%,12%,-5%,.,.
COc1cccc(NC(=O)CCC2CCN(C(=O)c3cncs3)CC2)c1,?,-3%,-10%,?,20µM*,?
O=C(Nc1ccc2c(c1)OCO2)C1CCCN(c2cnn(Cc3ccccc3)c(=O)c2)C1 (stereo not given),9%,.,.,.,.,.
CSc1ccc(CN2C(=O)NC3(CCCCC3)C2=O)cc1,-2%,-10%,8%,4%,.,.
CCc1cccc(CC)c1NC(=O)COC(=O)c1ccccc1-c1nc2ccccc2s1,-7%,1%,3%,2%,.,.
CSC(C)C(=O)NCc1ccc(C)s1 (stereo not given),4%,.,.,.,.,.
COC(=O)c1cc(-c2ccc(C)o2)nc2ccccc12,6.3µM*,15µM*,11µM*,79µM*,?,?
O=C1c2ccccc2C(=O)N1CCc1c(-c2[nH]c3ccccc3c2CCN2C(=O)c3ccccc3C2=O)[nH]c2ccccc12,2%,-9%,.,6%,.,.
CCc1ccccc1NC(=S)N1N=CCC1c1ccccc1 (stereo not given),-11%,-9%,19%,1%,.,.
N#Cc1ccccc1S(=O)(=O)N[C@H]1CO[C@H]2[C@@H]1OC[C@H]2OC(=O)Nc1ccc(Oc2ccccc2)cc1,-16%,.,.,.,.,.
SMILES,12-LOX inh,PLK1 PBD block,Sfp inh,VDR inhibitor,TbPYK inh,TbPYK orthogonal
COc1cc(C2Nn3c(nnc3-c3ccccc3OC)S2)ccc1O (stereo not given),?,21µM*,?,1%,0.22µM*,4µM*
CC(C)Sc1nc2c(c(=O)n(C)c(=O)n2C)n1C,-18%,-5%,1%,19%,.,.
COc1ccc(NC(=O)Cn2nnc(C(=O)NCc3ccc4c(c3)OCO4)c2N)cc1,?,-18%,7%,-18%,.,.
Cc1c(C(=O)N/N=C/c2ccccc2)sc(=S)n1C,-5%,-1%,8%,2%,.,.
O=C([C@H]1C[C@H](Oc2cccnc2)CN1C(=O)NCc1ccc(F)cc1)N1CCOCC1,20%,.,.,.,.,.
Cc1nc(-c2ccc(C(=O)N3CCCC3)cc2)cs1,0%,-9%,17%,-1%,?,10%
Cc1ccc(/C=C/C(=O)N2CCN(S(=O)(=O)c3ccc(C)c(C)c3)CC2)o1,18µM*,24µM*,18µM*,?,13µM*,16µM*
CN(C=C1C(=O)CC(C)(C)CC1=O)CCN1CCNCC1,1%,-4%,3%,-12%,.,.
COc1ccc(-c2cc(CCCC(=O)NCCc3ccccc3)no2)cc1,11%,-15%,-12%,19%,.,.
Cc1ccccc1Cc1n[nH]c(=S)n1N,?,-11%,-30%,-6%,.,.
CC(=O)N1Cc2cc(N)ccc2Oc2ccccc21,-3%,-2%,8%,-1%,.,.
CCN(C[C@H]1N[C@@](C)(C(=O)OC)[C@H]2C(=O)N(C)C(=O)[C@@H]12)C(=O)c1ccc(F)cc1,-26%,-1%,.,-14%,.,.
O=C1C=CC(=O)C(C2=C3C(=O)N(CCc4ccccc4)CC(=O)N3CCC2)=C1,40µM*,?,1µM*,32µM*,0.56µM*,0.89µM*
O=C(CSc1nnc(-c2ccco2)c(-c2ccco2)n1)c1ccccc1,28µM*,17µM*,14%,?,14µM*,20µM*
CNC(=O)CCSc1ccc(C)cc1,0%,-2%,17%,0%,.,.
O=P(c1ccccc1)(c1ccccc1)c1ccccc1C(Br)Br,-12%,-11%,.,.,22µM*,32µM*
CC(=O)C(Sc1nn(C)c(=S)s1)C(=O)Nc1ccccc1 (stereo not given),-10%,27µM*,40µM*,79µM*,20µM*,28µM*
CCCCOc1ccc(/C=C/C(=O)OCC(=O)NC(=O)NCC(C)C)cc1OCC,4%,-11%,-7%,-7%,4%,-2%
O=C(O)Cc1ccc(OCCNC[C@H](O)c2ccccc2)cc1,0%,.,9%,.,.,.
